SARS PLpro yeast: SARS-CoV PLP inhibition in yeast | hit rate 0.19% among 330,000 | S. cerevisiae expressing SARS-CoV PLpro, growth rescue | Potency, µM (doses to about 32.9 µM), for inactives: at the highest dose activity, positive = growth rescue, most hits filed as activators; calls by dose curve; note: potency is the fitted concentration of half-maximal effect; 0% is about no effect; nearly all actives have a fitted effect of over 55% in size
Shiga toxin inh: Shiga toxin inhibition. Vero cells, Shiga toxin protein synthesis inhibition reporter. inhibition, % at 38.7 µM. hit rate 9.2% among 290,000. AID 2315; in the data active = inhibition mostly above about 28%, no sharp cut-off; inactive = mostly below about 43%; note: 0% is about no effect
Pf growth 48h: inhibits P. falciparum growth in the first generation, 48 h; hit rate 5.9% among 310,000; Potency, µM (titrated, usually from 28.7 µM), without a hit: at the top dose activity change, negative = inhibition, hits mostly inhibitors; P. falciparum luciferase growth in erythrocytes, 48 h; note: potency is the fitted concentration of half-maximal effect; % is set by controls: 0 for no effect and ±100 for the full control effect
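Firefly luciferase activity from engineered P. falciparum reports growth; inhibitors lower the luminescent signal. Cultures contained 2% hematocrit erythrocytes at 0.1% final parasitemia.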
Pf growth 96h: P. falciparum growth inhibition at 96 hour, primary screen for plastid delayed-death inhibitors; P. falciparum luciferase reporter growth, 96 h; Potency, µM (top dose mostly 28.7 µM), for inactives: at the top dose activity change, negative = inhibition, hits mostly inhibitors; hit rate 6.9% among 320,000; note: potency is the fitted concentration of half-maximal effect; % is set by controls: 0 for no effect and ±100 for the full control effect
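Readout is luminescence from an integrated firefly luciferase in P. falciparum. Red cells, 2% hematocrit and 0.05% parasitemia final, were cultured with compound through two parasite generations (96 hours) at 37 C, 5% CO2.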
NS1 function inh: blocks influenza NS1 protein function. hit rate 0.4% among 270,000. Potency, µM (titrated, usually from 46.1 µM), for the others: at the highest dose activity, positive = more growth; calls by dose curve; note: potency is the fitted concentration of half-maximal effect; actives are rising curves; nearly all actives have a fitted effect of over 50% in size
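S. cerevisiae expressing influenza A NS1, grown in glucose, washed, then diluted 1:100 into pH 6.0 -URA galactose medium with 23 nl compound. Growth recovery read as OD600; NS1-free strain serves as control.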
Cycloheximide cs: counter-screen hit for Shiga toxin inhibitors, cycloheximide | cell reporter, cycloheximide protein synthesis inhibition counterscreen | max response, % | hit rate 12% among 300,000; in the data active = max response mostly above about 13%, no sharp cut-off; inactive = mostly below about 14%; note: read at 38.3 µM for the half of the compounds with a filed dose; 0% is about no effect
* marks the source's active call; other numbers are inactive results; i = inactive; ? = inconclusive; . = no result shown; [ ] = another dose, or the depositor's remark. Most compounds without a hit are left out; they make up all but 21% or so of the library. Unless noted, calls come from the whole dose curve; as a rule, active = well fitted inhibition curve with a large enough effect; inconclusive = small, poorly fitted or top-dose-only effect, or another doubt; inactive = no such curve, though single readings can be large or run the other way.

SMILES	SARS PLpro yeast	Shiga toxin inh	Pf growth 48h	Pf growth 96h	NS1 function inh	Cycloheximide cs
Cn1nc(C(F)(F)F)c(C(=O)Nc2ccc(F)cc2F)c1Sc1cccc(C(F)(F)F)c1	15%	6	9.3µM*	8.3µM*	4%	6
CCOC(=O)c1sc2nc(CC(=O)OC)nc(NCC(=O)OC)c2c1C	5%	1	?	1%	-54%	7
CCOC(=O)C1CCCN(CC(=O)c2c[nH]c3ccc(C)cc23)C1 (configuration not stated)	1%	5	?	?	2%	-1
CCOC(=O)[C@H]1[C@H]2COc3cc(OC)ccc3[C@@H]2N2C(=O)CN(Cc3ccccc3)C(=O)[C@@]12C	3%	.	?	?	.	.
COc1ccc(C(=O)CCNc2ccc(C)c(Cl)c2)cc1	-19%	25	4%	47%	3%	-2
CCN(CC)C(=O)Cn1cc(C(=O)C(=O)N2CC=C(c3ccccc3)CC2)c2ccccc21	-4%	17	?	11%	.	1
CCc1ccc(NC(=S)N2CCC(NC(=O)c3ccccc3)CC2)cc1	1%	-9	-3%	?	1%	-3
Cc1ccc(NC(=O)CSc2ncn[nH]2)cc1	-5%	36	-1%	22%	.	14*
CC(C)N1CCc2c(sc(NC(=O)c3ccc(S(=O)(=O)N4CCOCC4)cc3)c2C#N)C1	2%	10	-13%	?	-8%	-2
CCC1C/C(=C\c2cccnc2)C(=O)/C(=C/c2cccnc2)C1 (configuration not stated)	-80%	-3	7.4µM*	21%	-63%	38*
CCN(C(=O)c1cc(Cl)ccc1OC)c1ccccc1C	21%	-3	?	-3%	-8%	7
CN(C(=O)COC(=O)c1ccc(Cl)cc1N)C1CCCCC1	-10%	13	-8%	21%	.	21*
O=C(CCCc1ccccc1)N1CCN(c2ccc([N+](=O)[O-])cc2)CC1	-5%	27	12%	0%	-12%	-1
O=C(CN1C(=O)C2CCCCC2C1=O)Nc1cccc([N+](=O)[O-])c1 (configuration not stated)	3%	.	-1%	-27%	.	.
Cc1ccccc1OCc1nc(-c2ccc(NC(=O)c3ccco3)cc2)no1	-15%	52*	?	?	-44%	35*
COc1cccc(-c2cn3nc4c(nc3n2)CCCC4)c1	-8%	27	-53%	-51%	-11%	16*
CCCN1C(=O)/C(=C\C=C2/Sc3ccccc3N2CC)SC1=S	2%	-12	22%	49%	-3%	-3
COc1ccc(-n2nnc3c(SC(C(C)=O)C(=O)N(C)C)ncnc32)cc1 (configuration not stated)	-1%	-6	?	?	7%	-5
CCN(CC)S(=O)(=O)c1ccc(OC)c(NC(=O)CSc2cc(C)ccc2C)c1	8%	23	?	?	23%	1
CCOc1ccc(NC(=O)Cn2nnc(C(=O)NCc3ccc(OC)cc3)c2N)cc1	-11%	-2	15%	46%	2%	-3
CCN(CC)S(=O)(=O)c1cc(C(=O)NC2CCCCC2)ccc1C	8%	104*	34%	-23%	-14%	42*
O=C1c2[nH]nc(-c3ccccc3O)c2C(c2cccc(Cl)c2)N1Cc1ccco1 (configuration not stated)	-13%	-25	8.3µM*	.	.	-6
Cc1cccc(CSc2[nH]c(=O)ncc2C)c1	0%	10	50%	31%	7%	10
CCCCCCOC(=O)c1ccc(NC(=O)c2cc(OC)c(OC)c(OC)c2Br)cc1	6%	13	?	.	?	-2
O=C(Cc1sc(-c2ccccc2)nc1-c1ccccc1)Nc1ccccc1	2%	-16	?	.	-1%	-2
SMILES	SARS PLpro yeast	Shiga toxin inh	Pf growth 48h	Pf growth 96h	NS1 function inh	Cycloheximide cs
c1coc(CN(Cc2ccco2)c2ncnc3c2oc2ccccc23)c1	-55%	40	?	?	-9%[9.22 µM]	19*
COc1ccc(C2Nc3ccccc3C(=O)N2Cc2ccccc2)cc1CN1CCOCC1 (configuration not stated)	0%	-10	8.3µM*	13µM*	3%	-1
COc1ccc(CCNS(=O)(=O)c2ccc3c(c2)CC(C)N3C(C)=O)cc1OC (configuration not stated)	-6%	-8	-3%	?	-3%	0
CCCC(=O)c1ccc(N2CCCCCC2)c(F)c1	-3%	68*	45%	-23%	-50%	40*
Cc1ccc(OCC(=O)N2CCc3ccccc3C2)c(Br)c1	-5%	60*	21%	50%	-1%	42*
CCn1ccnc1CN1CCC(n2nccc2NC(=O)c2ccccc2OC)CC1	0%	-6	16%	-11%	6%	-3
COc1cc(CNc2ccc(N3CCN(C(C)=O)CC3)cc2)ccc1OCc1ccccc1	-3%	52*	-22%	41%	9%	23*
CCOc1ccc(-n2cc(C(=O)c3cc(Cl)ccc3O)cc(C#N)c2=O)cc1	-9%	-8	-26%	?	.	1
O=C1/C(=C\c2ccco2)SC(=S)N1c1ccccc1	-6%	39	38%	36%	2%	7
O=C(/C=C/c1cccs1)Nc1ccc([N+](=O)[O-])cc1	6%	30*	78%	256%	-7%	48*
CN(C)c1ccc(CNc2ncc(Br)cc2Br)cc1	-13%	66*	44%	160%	-12%	34*
CCOP(=O)(OCC)c1nc(-c2cccc([N+](=O)[O-])c2)oc1N1CCCCC1	1%	-21	23%	?	.	11
CN(C)c1ccc(/C=N/NC(N)=S)cc1[N+](=O)[O-]	9%	46	26%	4%	6%	20
Fc1ccc(-c2nc3ccccc3[nH]2)cc1	-2%	115*	48%	35%	-37%	35*
COc1ccc(C(Sc2ccccc2)c2ccccc2)cc1OC (configuration not stated)	-2%	.	?	?	.	.
COC1=Cc2c(ccc3ccc(=O)oc23)OC1(C)C	-7%	-14	7.4µM*	.	-24%	8
Cc1nc(N2CCOCC2)[nH]c(=O)c1C(O)C(Cl)(Cl)Cl (configuration not stated)	-1%	-4	15%	38%	1%	1
O=C(Nc1ccccc1Cl)C(=O)c1cn(CC(=O)N2CCOCC2)c2ccccc12	-1%	46*	139%	12µM*	5%	59*
O=C(Nc1ccc2c(c1)OCO2)Nc1ccc2c(c1)OCO2	0%	75*	63%	48%	7%	29*
CCOc1ccc2[nH]c(=O)c(C(c3nnnn3CC3CCCO3)N3CCc4ccccc4C3)cc2c1 (configuration not stated)	?	-12	10µM*	-14%	-2%	-4
O=C(O)C1CCCCN1S(=O)(=O)c1ccc(Cl)s1 (configuration not stated)	6%	-16	.	9.3µM*	0%	0
CCOc1ccc(S(=O)(=O)N2CCN(C(=O)c3cc(S(=O)(=O)N4CCOCC4)ccc3C)CC2)cc1	-9%	.	8.3µM*	3.7µM*	.	.
CC(C)C[C@H](NC(=O)c1nc[nH]c1C(=O)NCCCCCNC(=O)OC(C)(C)C)C(=O)OC(C)(C)C	-1%	-10	7.4µM*	?	13%	-2
c1ccc(Nc2nc(N3CCCCC3)nc(N3CCNCC3)n2)cc1	0%	3	?	?	-5%	-7
